Assay outcomes from PubChem BioAssay.
Wnt bcat act = activators of Wnt/beta-catenin signaling | Wnt/beta-catenin reporter cell assay, activator, plate reader | activation, % at 9.35 µM | hit rate 1.2% among 300,000; in the data active means activation above about 30%, passing the limit was not always enough; inconclusive means no clear call, values can overlap the other calls
C2C12 statin = suppressors of simvastatin-induced myotoxicity in C2C12 myotubes | ATP luminescence, 48 h; scaled: DMSO 0, geranylgeraniol control 100 | hit rate 0.78% among 330,000 | rescue of ATP level, % at 7.49 µM;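 active means mean ATP rescue above about 67%, or every replicate alone reaching that limit, limit read from the data, passing the limit was not always enough; inconclusive means no clear call, values can overlap the other calls; inactive means mean under the limit and some replicate under it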;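 further: myotubes were challenged with 10 µM simvastatin during compound exposure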
esBAF inh = blocks esBAF chromatin remodeling in mouse ES cells. reporter increase, % at 12.5 µM. Bmi1-luciferase knock-in reporter, 24 h; 100% = twice the neutral-well signal. hit rate 2% among 350,000; in the data active means activation above about 40%; inconclusive means no clear call, values can overlap the other calls;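 further: a rise in the Bmi1 reporter signal indicates esBAF inhibition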
MITF TRPM1 HTS = increases MITF-driven TRPM1 promoter luciferase signal. SK-MEL-5 TRPM1-promoter luciferase, 24 h; % of positive control, neutral wells = 0. activation, % at 12.5 µM. hit rate 0.75% among 300,000;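 active means mean activation of at least 80% with every replicate also reaching 80%; inconclusive means mean reaches 80% but some replicate falls short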
FXN GAA850 act = increases GAA850 frataxin promoter reporter activity; HEK293 lucGAA850 FXN promoter luciferase reporter, 24 h; percent of 10 µM SAHA response; hit rate 0.56% among 360,000; activation, % at 6 µM;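 active means activation above the average of all compounds screened plus 3 SD, cutoff fixed separately per campaign, cut at about 7.5% in these data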
Large screens that a line does not name were inactive. A selection: hits, their analogues and other compounds. The true share with any hit is near 3.3%.

CCCc1nc(Nc2nc3ccccc3o2)nc(C)c1C(=O)OCC	esBAF inh 63, MITF TRPM1 HTS 116 (no result: Wnt bcat act)
CC1CCC(NC(=O)CCC(=O)N2CC(C)Oc3ccccc32)CC1 (stereo not given)	esBAF inh 55.1
C=CCn1c(=O)c(C(=O)Nc2ccccc2S(N)(=O)=O)c(O)c2ccccc21	esBAF inh 64.6
C[C@@H]1CN([C@H](C)CO)C(=O)CCCn2cc(nn2)CO[C@@H]1CN(C)C	none (no result: Wnt bcat act, MITF TRPM1 HTS, FXN GAA850 act)
Cc1ccc(S(=O)(=O)N(C)C[C@@H]2OCCCC[C@@H](C)Oc3ccc(NS(C)(=O)=O)cc3C(=O)N([C@H](C)CO)C[C@H]2C)cc1	none (no result: Wnt bcat act, C2C12 statin, MITF TRPM1 HTS, FXN GAA850 act)
COC(=O)c1ccc(NC(=O)C2C3C=CC(O3)C2C(=O)O)cc1 (stereo not given)	C2C12 statin 90, esBAF inh 57 (no result: Wnt bcat act)
Cc1ccc(S(=O)(=O)NCC[C@H]2CC[C@@H](NC(=O)Nc3cccc(F)c3)[C@H](CO)O2)cc1	none (no result: Wnt bcat act, MITF TRPM1 HTS, FXN GAA850 act)
CCCC#Cc1ccc2c(c1)O[C@H](CN(C)C(=O)CN(C)C)[C@@H](C)CN([C@H](C)CO)S2(=O)=O	none (no result: Wnt bcat act, MITF TRPM1 HTS, FXN GAA850 act)
O=C(c1cc2cc3ccc(Cl)cc3nc2o1)N1CCCCCC1	MITF TRPM1 HTS 102 (no result: Wnt bcat act)
COc1cccc(NC(=O)N2C[C@H](O)COC[C@H]3O[C@@H](CC(=O)NCCCN4CCOCC4)CC[C@@H]32)c1	none (no result: Wnt bcat act, MITF TRPM1 HTS, FXN GAA850 act)
Cc1cccnc1NC(=S)NC(=O)c1oc2ccccc2c1C	esBAF inh 74
CSc1nsc(SCC(=O)Nc2ccccc2)n1	none
COc1cc(/C=N/NC(=S)NC2CC3CCC2C3)ccc1O (stereo not given)	none
O=C(c1c(F)cccc1F)N1CCCC(c2nc(-c3cccs3)no2)C1 (stereo not given)	esBAF inh 81
CCn1c(C)c(C(C)=O)c(N2CCC(C(N)=O)CC2)nc1=S	none
CCO/C(C)=N/Oc1cccc(N(C)C)c1	none (no result: MITF TRPM1 HTS, FXN GAA850 act)
Cc1ccc2nc(-c3cccc(S(=O)(=O)N4CCCC4)c3)cn2c1	esBAF inh 64
O=C(Nc1ccccc1F)N[C@@H]1CC[C@H](CCNC(=O)C2CCC2)O[C@H]1CO	none (no result: Wnt bcat act, MITF TRPM1 HTS, FXN GAA850 act)
Cc1ccc2oc(Nc3nc(C)c(C)c(C)n3)nc2c1	Wnt bcat act 40.9 (no result: C2C12 statin, esBAF inh, MITF TRPM1 HTS)
C[C@@H]1CN([C@@H](C)CO)C(=O)CCCn2cc(nn2)CO[C@@H]1CN(C)C(=O)Nc1ccc(C(C)(C)C)cc1	none (no result: Wnt bcat act, MITF TRPM1 HTS, FXN GAA850 act)
CC(C)CC(c1nnnn1C1CCCCC1)N1CCN(c2ncccn2)CC1 (stereo not given)	none
C[C@@H]1CN([C@H](C)CO)C(=O)c2cc(C#CC3(O)CCCC3)cnc2O[C@H]1CN(C)S(=O)(=O)c1ccccc1	none (no result: Wnt bcat act, MITF TRPM1 HTS, FXN GAA850 act)
O=[N+]([O-])c1ccc(C=Nc2ccc(Cl)c([N+](=O)[O-])c2)s1	none
Cc1ccc2cc3cc(C(=O)NC4CC4)oc3nc2c1	Wnt bcat act 31, esBAF inh 45
CCCC#Cc1ccc2c(c1)O[C@@H](CN(C)C(=O)COC)[C@@H](C)CN([C@H](C)CO)S2(=O)=O	none (no result: Wnt bcat act, MITF TRPM1 HTS, FXN GAA850 act)
CCCCN(C)C(=O)c1cc2cc3cc(OC)ccc3nc2o1	Wnt bcat act 44.4 (no result: C2C12 statin, esBAF inh)
CCCC(=O)N1CCC1(C)C(=O)Nc1cc(-c2ccccc2)nn1C (stereo not given)	Wnt bcat act 32.6, esBAF inh 55.2 (no result: MITF TRPM1 HTS)
CC1CCCN(CCOc2ccc3ccccc3c2Br)C1 (stereo not given)	MITF TRPM1 HTS 95.9 (no result: C2C12 statin, esBAF inh)
O=C(C[C@@H]1C[C@@H]2c3cc(NS(=O)(=O)c4ccc(F)cc4)ccc3O[C@@H]2[C@H](CO)O1)NCc1ccc(-c2ccccc2)cc1	none (no result: Wnt bcat act, MITF TRPM1 HTS, FXN GAA850 act)
S=C(NNc1ccnc2cc(Cl)ccc12)Nc1ccc(Cl)cc1Cl	esBAF inh 49.0
O=C(Nc1ccc(SC(F)F)cc1)c1ccc(F)cc1	MITF TRPM1 HTS 87 (no result: C2C12 statin, esBAF inh)
COc1cccc(C=O)c1OCCCOc1cccc2cccnc12	esBAF inh inconclusive (no result: MITF TRPM1 HTS)
CC=Cc1ccc2n(c1=O)C[C@@H]1[C@@H](CO)[C@H](C(=O)N(C)C)N(CC3CC3)[C@H]21 (mixture of isomers)	none (no result: Wnt bcat act, MITF TRPM1 HTS, FXN GAA850 act)
O=C(Cc1ccccn1)NCC[C@H]1CC[C@@H](NC(=O)Nc2ccc(Cl)cc2)[C@@H](CO)O1	none (no result: Wnt bcat act, MITF TRPM1 HTS, FXN GAA850 act)
CN(C)c1ccc(-c2ccc3c(=O)c4ccccc4n(C)c3c2)cn1	Wnt bcat act 36.4, esBAF inh 48.7
Cc1cccc(Oc2coc3cc(O)ccc3c2=O)c1	esBAF inh 58.7 (no result: MITF TRPM1 HTS)
C[C@@H]1CCCCO[C@@H](CN(C)S(=O)(=O)c2cn(C)cn2)[C@H](C)CN([C@H](C)CO)C(=O)c2cc(NC(=O)CCC(F)(F)F)ccc2O1	none (no result: Wnt bcat act, MITF TRPM1 HTS, FXN GAA850 act)
O=C(CSc1nnc(-c2ccccn2)o1)Nc1cccc(Cl)c1	esBAF inh 65 (no result: MITF TRPM1 HTS)
Cc1noc(C)c1NC(=O)N(C)C[C@@H]1OCCCC[C@@H](C)Oc2ccc(NC(=O)NC(C)C)cc2C(=O)N([C@@H](C)CO)C[C@H]1C	none (no result: Wnt bcat act, C2C12 statin, MITF TRPM1 HTS, FXN GAA850 act)
Cc1cc(C)nc(NC(=O)c2cc3ccccc3o2)n1	none
NC(=O)COC(=O)CCCc1c[nH]c2ccccc12	none (no result: Wnt bcat act)
CN1C(=O)C2(Oc3ccccc3C3CC(c4ccccc4)=NN32)c2ccccc21 (stereo not given)	C2C12 statin inconclusive, esBAF inh 95 (no result: Wnt bcat act)
Fc1ccccc1-c1cc2ncccc2cn1	Wnt bcat act 34
COc1ccc(C(=O)Nc2nc3ccccc3[nH]2)cc1S(=O)(=O)N1CCCC1	esBAF inh 45 (no result: C2C12 statin)
Cc1cc(C)n(-c2ccc(C(=O)Nc3ccc4c(c3)OCCO4)cc2)n1	esBAF inh 56 (no result: Wnt bcat act)
CCOC(=O)COn1c(=O)c(-c2ccc(F)cc2)[n+]([O-])c2ccccc21	none (no result: MITF TRPM1 HTS)
O=C(Nc1ccc(-c2nc3cccnc3s2)cc1)c1ccco1	none (no result: MITF TRPM1 HTS)
COCCNC(=O)C[C@@H]1CC[C@H]2[C@@H](COc3ccc(NC(=O)C4CCOCC4)cc3C(=O)N2C)O1	none (no result: Wnt bcat act, MITF TRPM1 HTS, FXN GAA850 act)
CN(C)c1ncccc1-c1nc2ccccc2s1	none (no result: C2C12 statin, esBAF inh)
Cc1ccc(-c2cc3nc4c(c(=O)n3[nH]2)CCCC4)cc1	none
COC(=O)C(C)N1C(=O)S/C(=C\c2ccc(-c3ccc(C(=O)O)cc3C)o2)C1=O (stereo not given)	esBAF inh 71.0
Cc1ccc(S(=O)(=O)Nc2ccc3c(c2)C(=O)N([C@@H](C)CO)C[C@@H](C)[C@H](CN(C)S(=O)(=O)c2ccc(F)cc2)OCCCC[C@@H](C)O3)cc1	none (no result: Wnt bcat act, C2C12 statin, MITF TRPM1 HTS, FXN GAA850 act)
COc1cc(NC(=O)c2cc3ccccc3o2)c(OC)cc1Cl	none (no result: MITF TRPM1 HTS)
CCn1c(=O)c(C(=O)NCc2ccccc2)c(O)c2ccccc21	none
O=C(Nc1ccccc1)c1cc(C2CCCN(C(=O)c3cccs3)C2)on1 (stereo not given)	Wnt bcat act 34.4, esBAF inh 56.4 (no result: MITF TRPM1 HTS)
CNC(=O)C[C@@H]1CC[C@H]2[C@H](COc3ccc(NC(=O)Nc4cc(C)cc(C)c4)cc3C(=O)N2C)O1	none (no result: Wnt bcat act, MITF TRPM1 HTS, FXN GAA850 act)
Cc1sc2ncnc(N=Nc3c(O)[nH]c4ccccc34)c2c1C	esBAF inh 51.6
CC(C)[C@H](NC(=O)N1CC(=O)Nc2ccccc21)C(=O)N[C@H](C(=O)O)c1ccccc1	none
COc1cccc(C(=O)Nc2cccc3cccnc23)c1OC	esBAF inh 43 (no result: Wnt bcat act)
O=c1c(N=Nc2ccccc2)c[nH]n1-c1ccccc1	Wnt bcat act 44.9 (no result: MITF TRPM1 HTS)
COc1ccc(NC(=O)NC2CCCCCCC2)cc1	esBAF inh 53.2
